Bioassay records as filed in PubChem.
In the library only some 0.98% were active in any assay of this set; here they are far more common.
Keap1 Nrf2 FP: Keap1-Nrf2 (human) interaction inhibition. Q14145. Keap1 Kelch-Nrf2 peptide fluorescence polarization, 1536-well. inhibition, % at 9.4 µM. 340,000 tested, 0.15% active; in the data active means inhibition above about 12%; inconclusive means no clear call, values can overlap the other calls; inactive means below about 7.3%;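 further: human Keap1 Kelch domain with fluorescein labeled Nrf2 9mer peptide probe; 0% = neutral control wells and 100% = peptide positive control; higher means more block of Keap1 binding to Nrf2 peptide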
Target sequence (Q14145 whole entry, looked up, the tested form may be a part): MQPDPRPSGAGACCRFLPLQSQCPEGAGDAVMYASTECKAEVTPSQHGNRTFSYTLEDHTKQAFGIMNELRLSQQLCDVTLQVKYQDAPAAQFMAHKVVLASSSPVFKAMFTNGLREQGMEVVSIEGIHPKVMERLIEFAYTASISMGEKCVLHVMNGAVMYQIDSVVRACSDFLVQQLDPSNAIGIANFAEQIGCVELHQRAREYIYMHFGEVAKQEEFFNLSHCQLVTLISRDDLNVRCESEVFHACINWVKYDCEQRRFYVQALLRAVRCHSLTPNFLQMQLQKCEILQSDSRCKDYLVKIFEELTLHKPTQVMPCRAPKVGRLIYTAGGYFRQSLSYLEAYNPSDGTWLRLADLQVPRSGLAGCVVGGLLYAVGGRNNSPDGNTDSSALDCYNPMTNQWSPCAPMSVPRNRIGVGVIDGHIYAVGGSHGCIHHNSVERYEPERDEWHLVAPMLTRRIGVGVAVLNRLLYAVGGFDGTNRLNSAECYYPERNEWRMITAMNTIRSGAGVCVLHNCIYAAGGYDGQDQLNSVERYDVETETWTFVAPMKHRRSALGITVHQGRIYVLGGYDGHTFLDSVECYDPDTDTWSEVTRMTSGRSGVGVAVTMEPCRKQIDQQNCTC
RTF Ca sens act: increases calcium sensitivity of human cardiac regulated thin filaments | P19429+P45379 | IANBD-labeled TnC RTF fluorescence at EC20 calcium; 0% EC20 calcium, 100% full calcium | activation, % at 7.2 µM | 340,000 tested, 0.24% active | AID 493008;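 active means activation above the mean over all tested compounds plus 3 SD, cut at about 30% in these data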;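 further: rise in fluorescence read as greater calcium sensitivity of cardiac thin filaments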
Cardiac RTF inh: cardiac RTF calcium desensitization; P19429+P45379; IANBD-labeled cardiac RTF, Ca2+ fluorescence; inhibition, % at 7.15 µM; 340,000 tested, 0.12% active;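 active means inhibition above the mean inhibition of all tested compounds plus 3 SD, cut at about 17% in these data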;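 further: assay run at fixed EC70 calcium of 1.6 mM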
LANA-H2A inh: blocks KSHV LANA binding to histone H2A/H2B; Q9QR71; cell-free LANA-H2A/H2B peptide, fluorescence polarization; inhibition, % (test concentration not listed); 320,000 tested, 0.6% active; AID 2629; in the data active means inhibition mostly above about 10%, no sharp cut-off; inactive means mostly below about 6.7%
C-LANA FP: KSHV C-LANA DNA binding inhibition. MBP-C-LANA/FAM-LBS DNA binding, fluorescence polarization. inhibition, % at 9 µM. 340,000 tested, 0.078% active;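 active means highest replicate inhibition at or above 60% at 9 µM, even if other replicates fall short; inactive means all replicates below 60% inhibition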;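 further: 0% = neutral control wells and 100% = 4 µM acridine orange control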
The depositor's hits bear a star; i = inactive; ? = inconclusive; . = no result given; + = active, no number; ! = not active in a repeat.

SMILES	Keap1 Nrf2 FP	RTF Ca sens act	Cardiac RTF inh	LANA-H2A inh	C-LANA FP
O=C(CN(C(=O)c1csnn1)c1cccc2ccccc12)NCc1ccc(F)cc1	2	1	-5	20*	1
N/C(=N\OC(=O)/C=C/c1ccccc1)c1ccccn1	-4	3	-4	2	0
COCCn1c(SCC(=O)N2CCc3ccccc32)nc2c(c1=O)SC(C)C2 (stereo not given)	-6	5	-8	8.1*	0
CC(NC(=O)CN1CCC(C(N)=O)CC1)c1ccccc1 (stereo not given)	-8	48*	-3	1	1
N#C/C(=C/c1ccc(N2CCCCC2)cc1)c1cccc(F)c1	-5	-3	-2	-9	0
CCN(CC)S(=O)(=O)c1ccc(N2CCOCC2)c(NC(=O)COc2ccc(C#N)cc2)c1	-3	2	2	.	0
Cc1cn([C@H]2C[C@H](N=[N+]=[N-])[C@@H](CO)O2)c(=O)[nH]c1=O	-2	6	7	15*!	0
COCCCNC(=O)CNC(=S)N(Cc1ccc(F)cc1)C1CCCCC1	-1	3	-2	30*	2
CCSC1=NSC2=NC(=O)/C(=C\c3coc4ccccc4c3=O)C(=N)N12	-52	555*	i	9	9
COc1ccc(OC)c2cc3ccccc3cc12	25*	9	-19	.	39
CNC(=O)c1ccc(-c2cc(C(F)(F)F)nn2C)s1	.	.	.	0	.
CC(=O)CSc1cc(-c2ccccc2)nc2ncnn12	1	9	-4	1	3
CCOc1ccc(CN(C)Cc2cc(=O)oc3c(C)c(C)ccc23)cc1OC	0	0	-13	.	-2
Cc1ccc(S(=O)(=O)Cc2ccc([N+](=O)[O-])cc2)cc1	-2	-1	-8	16*	-4
O=C(NC1CCC(O)CC1)c1cccnc1Sc1ccccc1Cl (stereo not given)	1	-3	-2	3	-1
COC(=O)c1ccc(NC(=O)COc2ccc([N+](=O)[O-])cc2)cc1	-5	3	-4	20*	-1
CCOC(=O)c1c(-c2ccccc2)csc1NC(=O)/C(C#N)=C/c1ccc(O)c(OC)c1	-1	47*	-56	-5	1
COc1ccc(CNC(=O)CSc2nc3ccc(N)cc3s2)cc1	1	-2	1	-3	0
CN(C)C(=O)c1nc2ccc(Cl)cn2c1CN1CCCC(OCc2cccnc2)C1 (stereo not given)	-2	-1	2	-3	2
C#CCOCCOCCOCCNc1nc(N2CCN(C(=O)[C@H](CC(N)=O)n3cc([C@@H](N)CC(N)=O)nn3)CC2)nc(N2CCN(C(=O)[C@H](CC(N)=O)n3cc([C@@H](N)CC(N)=O)nn3)CC2)n1	-4	-8	-6	4	2
O=C(CCC(=O)c1ccc(F)cc1)OC1CCOC1=O (stereo not given)	-8	-1	1	-5	2
COc1ccc2[nH]c3c(c2c1)CCN1C(=O)C(CC(=O)NCCc2ccccn2)C[C@H](C(=O)N2CCOCC2)[C@@]31CCC1CCCC1 (stereo not given in full)	2	-1	-4	.	0
CCOc1cc2c(cc1OCC)C(C(=O)O)C(c1cc(Br)c(O)c(OC)c1)N(C)C2=O (stereo not given)	-6	-3	2	15*	-1
CN(C)c1ccc(/C=C/c2cc[n+]([O-])cc2)cc1	.	.	.	-26	.
NC1=NC(=O)/C(=C/c2ccc(OCC(=O)O)cc2)S1	3	5	-12	1	1
SMILES	Keap1 Nrf2 FP	RTF Ca sens act	Cardiac RTF inh	LANA-H2A inh	C-LANA FP
CCOC(=O)c1ccc2ncc(C(=O)OCC)c(NCCN3CCOCC3)c2c1	-1	5	-4	-2	0
Cc1ccccc1C(=O)Nc1ccnn1C1CCN(Cc2cnn(C(C)C)c2)CC1	-1	-5	-1	17*	0
O=C(Oc1ccc2c(c1)O/C(=C\c1ccncc1)C2=O)c1cccs1	-5	.	.	3	4
CCN(CC)S(=O)(=O)c1ccc(C)c(NC(=O)COC(=O)[C@@H]2CCCN2C(=O)c2cccs2)c1	4	4	-1	15*	1
COc1ccc(NC(=O)c2nn(C)c3c2CS(=O)(=O)c2ccccc2-3)cc1	-4	-3	-3	-7	1
CS(=O)(=O)c1cccc(C(=O)OCC(=O)NC(=O)Nc2ccccc2F)c1	2	-2	4	0	1
Fc1ccccc1N1CCN(C(c2ccccn2)c2nnnn2C2CCCCC2)CC1 (stereo not given)	-3	0	-5	12*	-1
O=C(COC(=O)c1ccc(O)cc1)Nc1ccc2c(c1)OCCO2	-3	30*	3	8	3
COc1ccc(NC(=O)C2(S(=O)(=O)c3ccc(C)cc3)CC2)cc1OC	0	-6	5	26*	0
Cc1ccc2c(c1)C(=O)CC(c1ccccc1)S2 (stereo not given)	0	0	4	.	2
CN(C(=O)c1cccc(NC(=O)Cc2ccc(NC(=O)C3CCCN(C(=O)C4CCCC4)C3)cc2)c1)C1CCCCC1 (stereo not given)	0	-7	-5	.	0
Cc1ccc(C2(C)NC(=O)N(CC(=O)NNC(=O)c3ccccc3F)C2=O)cc1 (stereo not given)	-5	-2	-8	21*	0
CCOc1ccc(N2C(=O)S/C(=C\c3cccn3C)C2=O)cc1	-2	5	5	20*	1
CC(C)NC(=O)c1nn2c(C(F)(F)F)cc(-c3ccco3)nc2c1Cl	-2	1	-6	43*	-1
Cc1ccc(NC(=O)C(C)SCc2nc3sc(C)c(C)c3c(=O)[nH]2)nc1 (stereo not given)	-4	1	-6	-1	4
CCN(CC)c1ccc(/C=C2/C(=O)c3ccc(C(=O)O)cc3C2=O)cc1	-178	78*	-115	-8	-45
CCOC(=O)/C(=C\C=C1/Sc2cc(OCC)c(OCC)cc2N1CC)C(C)=O	-454	516*	i	-24	-116
CCc1noc(C)c1C(=O)Nc1cc(S(=O)(=O)N2CCOCC2)ccc1OCC(F)(F)F	-2	-2	-6	-3	1
COc1ccc2[nH]c3c(c2c1)CCNC3c1ccc([N+](=O)[O-])o1 (stereo not given)	6	33*	-32	21*	22
COc1ccc(OC)c(-c2c3cc(O)c(=O)cc-3oc3cc(O)c(O)cc23)c1	+	+	i	.	167*
Cc1[nH][nH]c(=O)c1C(c1ccc(N(C)C)c(Br)c1)c1c(C)[nH][nH]c1=O	2	-5	-14	60*	-3
O=C(COC(=O)c1nc(Cl)ccc1Cl)c1ccccc1Cl	-3	9	3	1	-1
C=CC[C@@H](CC(=O)N[C@@H](CO)Cc1ccccc1)C(=O)N[C@H](COC(=O)[C@@H](CC=C)CC(=O)OC(C)(C)C)Cc1c[nH]c2ccccc12	0	-5	-3	-405	0
N#CC(C#N)=C(Nc1ccc(F)cc1)SCc1cccc(F)c1	1	4	-5	-2	-2
C[N+](C)(C)c1ccc(/C=N/Nc2nc(Cl)c(C#N)c(Cl)c2Cl)cc1	-11	0	-2	54*	1
O=C(O)C(Cc1ccccc1N(CCO)CCO)N1C(=O)c2ccccc2C1=O (stereo not given)	0	2	1	.	-2
CN(CCC1CCOCC1)C(=O)CC1C(=O)NCCN1Cc1c(F)cccc1Cl (stereo not given)	-3	-2	-3	40*	3
